Values joined by “and” are separate entries in the source; they are usually repeats but may differ in a detail not shown here. Identical values can stand only once. The whole screen tested about 5,500 compounds, of which about 2,000 (36%) were called active. Inconclusive results (about 18%) are left out. Cut-off read from the data, not from the text of the source: active = normalized growth mostly below about 0.91 (no sharp cut-off); inconclusive = no clear call, values can overlap the other calls; inactive = mostly above about 0.92. This is one part of the list.
Assay: chemical genetic growth profiling, strain panel (AID 1159580);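 note: tested at 20 µM; growth read once vehicle control cultures reached saturation at 30 °C; 1 = growth at the plate median or of vehicle wells; lower values mean less growth of the strain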
Details: S. cerevisiae deletion strains, growth OD

Measured: normalized growth

CCCc1nc(C(C)(C)O)c(C(=O)OCc2oc(=O)oc2C)n1Cc1ccc(-c2ccccc2-c2nn[nH]n2)cc1
inactive: locus YAL013W, strain DEP1, hits give low values 0.99 | locus YAL021C, strain ccr4, hits give low values 0.976 | locus YAL026C, strain drs2, hits give low values 0.966 | locus YAL030W, strain snc1, hits give low values 0.955 | locus YBL061C, strain skt5, hits give low values 0.979 | locus YBR009C, strain hhf1, hits give low values 1 | locus YBR021W, strain FUR4, hits give low values 0.987 | locus YBR023C, strain chs3, hits give low values 0.961 | locus YBR171W, strain sec66, hits give low values 0.957 | locus YBR229C, strain ROT2, hits give low values 0.989 | locus YBR231C, strain swc5, hits give low values 0.974 | locus YBR279W, strain paf1, hits give low values 0.973 | locus YCL011C, strain gbp2, hits give low values 0.945 | locus YCL016C, strain dcc1, hits give low values 0.994 | locus YCL029C, strain bik1, hits give low values 0.982 | locus YCL069W, strain vba3, hits give low values 0.987 | locus YCR088W, strain abp1, hits give low values 0.977 | locus YDL005C, strain med2, hits give low values 0.983 | locus YDL035C, strain GPR1, hits give low values 1 | locus YDL040C, strain nat1, hits give low values 0.976 | locus YDL074C, strain BRE1, hits give low values 1.01 | locus YDL101C, strain DUN1, hits give low values 0.991 | locus YDL134C, strain PPH21, hits give low values 0.986 | locus YDL185W, strain tfp1, hits give low values 0.983 | locus YDL192W, strain arf1, hits give low values 0.985 | locus YDR001C, strain nth1, hits give low values 0.945 | locus YDR069C, strain doa4, hits give low values 0.956 | locus YDR101C, strain arx1, hits give low values 0.994 | locus YDR137W, strain rgp1, hits give low values 0.943 | locus YDR150W, strain NUM1, hits give low values 1 | locus YDR159W, strain sac3, hits give low values 0.933 | locus YDR162C, strain NBP2, hits give low values 1 | locus YDR195W, strain ref2 0.922 | locus YDR297W, strain sur2, hits give low values 0.981 | locus YDR318W, strain mcm21, hits give low values 0.994 | locus YDR334W, strain swr1, hits give low values 0.945 | locus YDR335W, strain msn5, hits give low values 0.952 | locus YDR388W, hits give low values 0.987 | locus YDR392W, strain spt3, hits give low values 1.02 | locus YDR502C, strain sam2, hits give low values 0.986 | locus YEL003W, strain gim4, hits give low values 0.972 | locus YEL037C, strain rad23, hits give low values 0.968 | locus YEL061C, strain CIN8 (second series), hits give low values 0.955 | locus YEL061C, strain CIN8, hits give low values 1.01 | locus YER015W, strain faa2, hits give low values 0.99 | locus YER016W, strain bim1, hits give low values 0.967 | locus YER110C, hits give low values 0.985 | locus YER111C, strain swi4, hits give low values 0.965 | locus YER155C, strain BEM2 (second series), hits give low values 0.906 | locus YER155C, strain BEM2, hits give low values 1.02 | locus YER167W, strain BCK2, hits give low values 0.99 | locus YFR010W, strain ubp6, hits give low values 0.967 | locus YGL078C, strain dbp3, hits give low values 0.99 | locus YGL086W, strain mad1, hits give low values 0.986 | locus YGL167C, strain pmr1, hits give low values 0.957 | locus YGL173C, strain kem1, hits give low values 0.985 | locus YGL227W, strain vid30, hits give low values 0.96 | locus YGL240W, strain doc1, hits give low values 0.949 | locus YGL248W, strain PDE1, hits give low values 0.99 | locus YGL253W, strain hxk2, hits give low values 0.962 | locus YGR078C, strain PAC10, hits give low values 1.02 | locus YGR135W, strain pre9, hits give low values 0.995 | locus YGR229C, strain SMI1, hits give low values 1 | locus YGR252W, strain gcn5, hits give low values 1.02 | locus YHR013C, strain ard1, hits give low values 0.978 | locus YHR027C, strain rpn1, hits give low values 0.973 | locus YHR030C, strain SLT2, hits give low values 0.99 and 0.967 | locus YHR079C, strain IRE1 (second series), hits give low values 0.984 | locus YHR079C, strain IRE1, hits give low values 0.954 | locus YHR094C, strain hxt1, hits give low values 0.989 | locus YHR129C, strain ARP1, hits give low values 0.987 | locus YHR142W, strain chs7, hits give low values 1 | locus YHR200W, strain rpn10, hits give low values 0.981 | locus YIL066C, strain RNR3, hits give low values 0.994 | locus YIL073C, strain SPO22, hits give low values 1.02 | locus YIL125W, strain kgd1, hits give low values 0.989 | locus YIR030C, strain dcg1, hits give low values 0.982 | locus YJL092W, strain hpr5, hits give low values 0.982 | locus YJL095W, strain BCK1 (second series), hits give low values 0.973 | locus YJL095W, strain BCK1, hits give low values 0.987 and 0.988 | locus YJL115W, strain asf1, hits give low values 0.967 | locus YJL129C, strain trk1, hits give low values 0.965 | locus YJL134W, strain LCB3, hits give low values 0.994 | locus YJL154C, strain vps35, hits give low values 0.966 | locus YJL164C, strain tpk1, hits give low values 0.996 | locus YJL166W, strain qcr8, hits give low values 0.966 | locus YJL168C, strain set2, hits give low values 0.997 | locus YJL187C, strain SWE1 (second series), hits give low values 0.987 | locus YJR043C, strain POL32, hits give low values 0.997 | locus YJR066W, strain TOR1, hits give low values 0.931 | locus YJR075W, strain HOC1, hits give low values 1.01
